Source: PubChem BioAssay (Tox21)
Records with an inconclusive call do not appear. Calls of active or inactive are those of the source. Unless noted, the call rests on the fitted dose curve; in most records, active means well fitted curve in the direction sought with a large enough effect in the repeat runs; inconclusive means weak or mixed curves; inactive means no such curve, though single readings can be large; an effect the other way counts as inactive or inconclusive.

Experiments:
[1] = qHTS assay for small molecule agonists of the p53 signaling pathway (AID 651631; calls by dose curve; further: nearly all actives have a fitted effect of over 15% in size)
Summary of the method: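 HCT-116 cells carrying a beta-lactamase reporter under p53 response elements were dosed with compound for 16 h at 37 °C. LiveBLAzer B/G FRET substrate was then added for 2 h at room temperature, and fluorescence intensity was read to detect pathway agonism.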

[2] = qHTS assay for small molecules that induce genotoxicity in human embryonic kidney cells expressing luciferase-tagged ATAD5 (AID 651632); further: nearly all actives have a fitted effect of over 15% in size
Summary of the method: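 ATAD5-luc HEK293T, 2,000 cells/well; cpd or DMSO pin-transferred; 16 hr, 37C/5% CO2; Amplite 30 min RT; luminescence.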

[3] = qHTS assay for small molecule agonists of the p53 signaling pathway - cell viability (AID 651633; calls by dose curve;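 further: p53RE-bla HCT reporter cells with a stable beta-lactamase p53 reporter; series mostly up to about 83 µM; nearly all actives have a fitted effect of over 30% in size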)
Summary of the method: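 p53RE-bla cells, seeded at 4,000 per well and rested 5 h at 37 C/5% CO2, received compounds in DMSO for 16 h at 37 C. CellTiter-Glo was then added, and luminescence was read after 30 min at room temperature to gauge cytotoxicity.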

[4] = qHTS assay for small molecule disruptors of the mitochondrial membrane potential - cell viability (AID 720634; calls by dose curve;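 further: human HepG2 liver cancer cells; series mostly up to about 83 µM; nearly all actives have a fitted effect of over 20% in size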)
Summary of the method: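 Cells: HepG2, 2,000/well, attached overnight. Compound 1 hr, 37 C/5% CO2. +m-MPI dye, +CellTiter-Glo 30 min RT. Readout: luminescence (ATP).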

[5] = qHTS assay for small molecule disruptors of the mitochondrial membrane potential (AID 720635)
Summary of the method: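 HepG2 cells (2,000/well) attached overnight at 37C, then took compound for 1 hr at 37C, 5% CO2. Mito-MPS dye was added for 30 min; fluorescence was read at 490/535 nm (monomers) and 540/590 nm (aggregates).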

[6] = qHTS assay to test for compound auto fluorescence at 590 nm (red) in HepG2 cells (AID 720674)
Summary of the method: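 Compound auto-fluorescence is scored relative to Rose Bengal sodium, measured at 540/590 nm in live HepG2 cultures after 1 hr compound contact (37 C, 5% CO2).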

[7] = qHTS assay to test for compound auto fluorescence at 535 nm (green) in HepG2 cells (AID 720675)
[8] = qHTS assay to test for compound auto fluorescence at 460 nm (blue) in HEK293 cells (AID 720678)
Summary of the method: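 Auto fluorescence in the blue band was quantified as triamterene equivalency. HEK293 cells were seeded at 2,000/well, dosed after a 4-5 hr attachment, and kept overnight at 37C before the 405/460 nm reading.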

[9] = qHTS assay to test for compound auto fluorescence at 590 nm (red) in HEK293 cells (AID 720679)
Summary of the method: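 Autofluorescence equivalency to Rose Bengal sodium, 540/590nm, in HEK293 cells exposed overnight to 23 nL compound per well.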

[10] = qHTS assay for small molecules that induce genotoxicity in human embryonic kidney cells expressing luciferase-tagged ATAD5 - cell viability (AID 651634; calls by dose curve; further: nearly all actives have a fitted effect of over 25% in size)
Summary of the method: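 Fluorescence from CellTiter-Fluor, reporting protease activity within live cells, served as the viability read-out. HEK293T cells carrying luciferase-tagged ATAD5 had been treated with compound for 15.5 hr at 37C.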
On the % scale 0 is the no-effect control and ±100 the full control effect.

CCCC(=O)CC
inactive: Potency [1] | Potency [2] | outcome [3] | outcome [4] | Potency [5] | outcome [6] | outcome [7] | outcome [8] | outcome [9]

CCC(C)SSC(C)CC (stereo unspecified)
inactive: Potency [1] | Potency [2] | outcome [10] | outcome [4] | outcome [6] | outcome [7] | outcome [8] | outcome [9]

CNCCc1ccccn1
inactive: Potency [1] | Potency [2] | outcome [3] | outcome [4] | fluorescence, relative to Rose Bengal [6] 0.136% [at 18.6 µM] | fluorescence, % of fluorescein control [7] -0.0784% [at 18.6 µM] | fluorescence, % of triamterene [8] 0.106% [at 18.6 µM] | fluorescence, % of fluorescent control [9] 0.589% [at 18.6 µM]

Cc1cc(N)no1
inactive: Potency [1] | Potency [2] | outcome [10] | outcome [4] | outcome [6] | outcome [7] | outcome [8] | outcome [9]

O=C(O)P(=O)(O)O
inactive: Potency [1] | Potency [2] | outcome [10] | outcome [4] | outcome [6] | outcome [7] | outcome [8] | outcome [9]

CCOC(=O)CC(C(C)=O)C(C)=O
inactive: Potency [1] | Potency [2] | outcome [10] | Potency [5] | outcome [6] | outcome [7] | outcome [9]

COc1cnc(NS(=O)(=O)c2ccc(N)cc2)nc1
inactive: Potency [1] | Potency [2] | outcome [10] | outcome [4] | Potency [5] | fluorescence, relative to Rose Bengal [6] -0.0895% [at 18.6 µM] | fluorescence, % of fluorescein control [7] -0.0734% [at 18.6 µM] | fluorescence, % of triamterene [8] 0.0096% [at 18.6 µM] | fluorescence, % of fluorescent control [9] 0.0444% [at 18.6 µM]

CCN(CC)CC
inactive: Potency [1] | Potency [2] | outcome [3] | outcome [4] | outcome [6] | outcome [7] | outcome [8] | outcome [9]

CCCC(=O)C(CC)Sc1ccoc1C (stereo unspecified)
inactive: Potency [1] | Potency [2] | outcome [10] | outcome [4] | Potency [5] | outcome [6] | outcome [7] | outcome [8] | outcome [9]

CC(C)(C)OC(=O)c1ccccc1C(=O)O
inactive: Potency [1] | Potency [2] | outcome [10] | outcome [4] | Potency [5] | outcome [6] | outcome [7] | outcome [8] | outcome [9]

Cc1nnc(C(=O)NC(C)(C)c2nc(C(=O)NCc3ccc(F)cc3)c(O)c(=O)n2C)o1
inactive: Potency [1] | Potency [2] | outcome [3] | outcome [4] | Potency [5] | outcome [6] | outcome [7] | outcome [8] | outcome [9]

Cc1ccc(O)c(C(=O)c2ccccc2)c1
inactive: Potency [1] | Potency [2] | outcome [3] | outcome [4] | outcome [6] | outcome [7] | outcome [8] | outcome [9]

CCCCc1ccc(Cl)cc1
inactive: Potency [1] | Potency [2] | outcome [10] | outcome [4] | Potency [5] | outcome [6] | outcome [7] | outcome [8] | outcome [9]

CN1C(CCl)Nc2cc(Cl)c(S(N)(=O)=O)cc2S1(=O)=O (stereo unspecified)
inactive: Potency [1] | Potency [2] | outcome [10] | outcome [4] | outcome [6] | outcome [7] | outcome [8] | outcome [9]

CCCCCCCOC(C)=O
inactive: Potency [1] | Potency [2] | outcome [3] | Potency [5] | outcome [6] | outcome [7] | outcome [8] | outcome [9]

O=C(OOC(=O)c1ccccc1)c1ccccc1
inactive: Potency [1] | Potency [2] | outcome [3] | Potency [5] | outcome [6] | outcome [7] | outcome [8] | outcome [9]

CCCCCCCCCCCCCCCC/C=C/C1CC(=O)OC1=O (stereo unspecified)
inactive: Potency [1] | Potency [2] | outcome [3] | outcome [4] | outcome [6] | outcome [7] | outcome [9]

CCCC(=O)OC
inactive: Potency [1] | Potency [2] | outcome [10] | outcome [4] | Potency [5] | outcome [6] | outcome [7] | outcome [8] | outcome [9]

CCN1CCN(C(=O)N[C@@H](C(=O)N[C@@H]2C(=O)N3[C@@H]2SC(C)(C)[C@H]3C(=O)O)c2ccccc2)C(=O)C1=O
inactive: Potency [2] | outcome [3] | outcome [10] | outcome [4] | Potency [5] | outcome [6] | outcome [7] | outcome [9]

Nc1nc(Cl)cc(Cl)n1
inactive: Potency [2] | outcome [3] | outcome [10] | outcome [4] | Potency [5] | outcome [6] | outcome [7] | outcome [8] | outcome [9]
